Assay results: PubChem BioAssay AID1159580 (chemical genetic matrix, 2015)
Out of some 5,500 compounds screened, about 2,000 (36%) were called active. Not shown: some 18% with an inconclusive outcome. Rule as the data show it: active = normalized growth mostly below about 0.91 (no sharp cut-off); inconclusive = no clear call, values can overlap the other calls; inactive = mostly above about 0.92. Some of the results follow.

Experiment: chemical genetic growth profiling, strain panel (AID 1159580);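 also: tested at 20 µM; growth read once vehicle control cultures reached saturation at 30 °C; 1 = growth at the plate median or of vehicle wells; lower values mean less growth of the strain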
Conditions: growth OD
[1] = S. cerevisiae deletion strains, locus YAL013W, strain DEP1, hits give low values
[2] = S. cerevisiae deletion strains, locus YBR229C, strain ROT2, hits give low values
[3] = S. cerevisiae deletion strains, locus YDL101C, strain DUN1, hits give low values
[4] = S. cerevisiae deletion strains, locus YDL134C, strain PPH21, hits give low values
[5] = S. cerevisiae deletion strains, locus YDR150W, strain NUM1, hits give low values
[6] = S. cerevisiae deletion strains, locus YEL061C, strain CIN8, hits give low values
[7] = S. cerevisiae deletion strains, locus YGR078C, strain PAC10, hits give low values
[8] = S. cerevisiae deletion strains, locus YGR229C, strain SMI1, hits give low values
[9] = S. cerevisiae deletion strains, locus YHR030C, strain SLT2, hits give low values
[10] = S. cerevisiae deletion strains, locus YHR087W, strain rtc3, hits give low values
[11] = S. cerevisiae deletion strains, locus YJR043C, strain POL32, hits give low values
[12] = S. cerevisiae deletion strains, locus YJR075W, strain HOC1, hits give low values
[13] = S. cerevisiae deletion strains, locus YLR039C, strain RIC1, hits give low values
[14] = S. cerevisiae deletion strains, locus YLR058C, strain SHM2 (second series), hits give low values
[15] = S. cerevisiae deletion strains, locus YLR085C, strain ARP6, hits give low values
[16] = S. cerevisiae deletion strains, locus YLR262C, strain YPT6, hits give low values
[17] = S. cerevisiae deletion strains, locus YML094W, strain GIM5, hits give low values
[18] = S. cerevisiae deletion strains, locus YMR219W, strain ESC1, hits give low values
[19] = S. cerevisiae deletion strains, locus YMR263W, strain SAP30, hits give low values
[20] = S. cerevisiae deletion strains, locus YNL128W, strain TEP1, hits give low values
[21] = S. cerevisiae deletion strains, locus YNL153C, strain GIM3, hits give low values
[22] = S. cerevisiae deletion strains, locus YNL298W, strain CLA4 (second series), hits give low values
[23] = S. cerevisiae deletion strains, locus YNL322C, strain KRE1, hits give low values
[24] = S. cerevisiae deletion strains, locus YNR030W, strain Alg12, hits give low values
[25] = S. cerevisiae deletion strains, locus YOL006C, strain TOP1, hits give low values
[26] = S. cerevisiae deletion strains, locus YPL055C, strain LGE1, hits give low values
[27] = S. cerevisiae deletion strains, locus YPL241C, strain CIN2, hits give low values
[28] = S. cerevisiae deletion strains, locus YPR135W, strain CTF4, hits give low values
[29] = S. cerevisiae strains, strain wild type, hits give low values
[30] = S. cerevisiae deletion strains, locus YKL190W, strain CNB1, hits give low values

Measured: normalized growth

CCCCCc1ccc(C(=O)O/N=C\c2c(Cl)cccc2Cl)cc1
inactive: [1] 0.966 | [2] 0.941 | S. cerevisiae deletion strains, locus YCL061C, strain MRC1, hits give low values 0.933 | [3] 1.01 | [4] 0.936 | [5] 1.01 | [7] 0.959 | [9] 1.01 | [10] 0.939 | [11] 0.962 | [12] 0.982 | [13] 0.84 | [14] 0.943 | [15] 0.943 | [16] 0.82 | [17] 0.98 | [18] 0.95 | [19] 1.03 | [20] 0.962 | [22] 0.969 | [23] 0.947 | [24] 0.958 | [25] 0.796 | [26] 0.943 | [27] 0.963 | [28] 1.07 | [29] 0.919
active: [6] 0.902 | [8] 0.929 | [21] 0.92

O=[N+]([O-])c1cnc(Sc2n[nH]c(-c3cccs3)n2)s1
active: [1] 0.488 | [2] 0.258 | [3] 0.23 | [5] 0.347 | [6] 0.612 | [7] 0.214 | [9] 0.312 | [10] 0.377 | [11] 0.602 | [12] 0.224 | [30] 0.715 | [13] 0.426 | [14] 0.404 | [15] 0.152 | [16] 0.596 | [17] 0.573 | [18] 0.35 | [19] 0.194 | [20] 0.876 | [21] 0.215 | [22] 0.352 | [23] 0.927 | [24] 0.508 | [26] 0.126 | [27] 0.36 | [28] 0.319
inactive: [8] 0.974

N[C@H](C(=O)O)[C@H]1C[C@@H]1C(=O)O
inactive: S. cerevisiae deletion strains, locus YAL040C, strain CLN3, hits give low values 1.11 | S. cerevisiae deletion strains, locus YCL061C, strain MRC1 (second series), hits give low values 1.01 | S. cerevisiae deletion strains, locus YDR363W, strain ESC2, hits give low values 1.03 | S. cerevisiae deletion strains, locus YER002W, strain NOP16, hits give low values 1.01 | [7] 1.02 | [19] 1.01 | [21] 1.02 | S. cerevisiae deletion strains, locus YNL175C, strain NOP13, hits give low values 1 | S. cerevisiae deletion strains, locus YNL197C, strain WHI3, hits give low values 1.06 | S. cerevisiae deletion strains, locus YNL224C, strain SQS1, hits give low values 0.996 | S. cerevisiae deletion strains, locus YOR083W, strain WHI5 (second series), hits give low values 1.03 | [27] 1.01

N[C@H](C(=O)O)[C@@H]1CC(Cl)=NO1
active: [1] 0.796 | S. cerevisiae deletion strains, locus YBR021W, strain FUR4, hits give low values 1.27 [resistant] | [2] 0.629 | S. cerevisiae deletion strains, locus YCL029C, strain bik1, hits give low values 0.258 | S. cerevisiae deletion strains, locus YDL035C, strain GPR1, hits give low values 0.321 | S. cerevisiae deletion strains, locus YDL074C, strain BRE1, hits give low values 0.48 | [3] 0.23 | [4] 0.355 | S. cerevisiae deletion strains, locus YDL185W, strain tfp1, hits give low values 0.149 | S. cerevisiae deletion strains, locus YDL192W, strain arf1, hits give low values 0.24 | S. cerevisiae deletion strains, locus YDR101C, strain arx1, hits give low values 0.287 | [5] 0.605 | S. cerevisiae deletion strains, locus YDR162C, strain NBP2, hits give low values 0.318 | S. cerevisiae deletion strains, locus YDR318W, strain mcm21, hits give low values 0.199 | S. cerevisiae deletion strains, locus YDR388W, hits give low values 0.191 | S. cerevisiae deletion strains, locus YDR502C, strain sam2, hits give low values 0.2 | [6] 0.409 | S. cerevisiae deletion strains, locus YER110C, hits give low values 0.451 | S. cerevisiae deletion strains, locus YER155C, strain BEM2, hits give low values 0.464 | S. cerevisiae deletion strains, locus YER167W, strain BCK2, hits give low values 0.288 | S. cerevisiae deletion strains, locus YGL078C, strain dbp3, hits give low values 0.238 | S. cerevisiae deletion strains, locus YGL086W, strain mad1, hits give low values 0.267 | S. cerevisiae deletion strains, locus YGL248W, strain PDE1, hits give low values 0.331 | [7] 0.437 | S. cerevisiae deletion strains, locus YGR135W, strain pre9, hits give low values 0.234 | [8] 0.197 | S. cerevisiae deletion strains, locus YGR252W, strain gcn5, hits give low values 0.508 | [9] 0.478 | S. cerevisiae deletion strains, locus YHR079C, strain IRE1 (second series), hits give low values 0.186 | S. cerevisiae deletion strains, locus YHR094C, strain hxt1, hits give low values 0.275 | S. cerevisiae deletion strains, locus YHR129C, strain ARP1, hits give low values 0.481 | S. cerevisiae deletion strains, locus YHR200W, strain rpn10, hits give low values 0.376 | S. cerevisiae deletion strains, locus YIL066C, strain RNR3, hits give low values 0.468 | S. cerevisiae deletion strains, locus YIL073C, strain SPO22, hits give low values 0.39 | S. cerevisiae deletion strains, locus YIL125W, strain kgd1, hits give low values 0.185 | S. cerevisiae deletion strains, locus YIR030C, strain dcg1, hits give low values 0.26 | S. cerevisiae deletion strains, locus YJL095W, strain BCK1, hits give low values 0.287 | S. cerevisiae deletion strains, locus YJL134W, strain LCB3, hits give low values 0.605 | S. cerevisiae deletion strains, locus YJL168C, strain set2, hits give low values 0.541 | S. cerevisiae deletion strains, locus YJL187C, strain SWE1 (second series), hits give low values 0.345 | [11] 0.267 | [12] 0.52 | S. cerevisiae deletion strains, locus YKL009W, strain mrt4, hits give low values 0.381 | S. cerevisiae deletion strains, locus YKL068W, hits give low values 0.433 | S. cerevisiae deletion strains, locus YKL085W, strain MDH1 (second series), hits give low values 0.214 | S. cerevisiae deletion strains, locus YKL085W, strain MDH1, hits give low values 0.214 | [30] 0.446 | S. cerevisiae deletion strains, locus YKR001C, strain vps1, hits give low values 0.189 | [13] 0.45 | S. cerevisiae deletion strains, locus YLR058C, strain SHM2, hits give low values 0.398 | S. cerevisiae deletion strains, locus YLR102C, strain apc9, hits give low values 0.28 | [16] 0.516 | S. cerevisiae deletion strains, locus YLR268W, strain sec22, hits give low values 0.174 | S. cerevisiae deletion strains, locus YLR330W, strain CHS5, hits give low values 0.388 | S. cerevisiae deletion strains, locus YLR342W, strain FKS1 (second series), hits give low values 0.573 | S. cerevisiae deletion strains, locus YLR371W, strain rom2, hits give low values 0.505 | S. cerevisiae deletion strains, locus YLR418C, strain cdc73, hits give low values 0.468 | S. cerevisiae deletion strains, locus YML016C, strain PPZ1, hits give low values 0.364 | S. cerevisiae deletion strains, locus YML032C, strain rad52, hits give low values 0.238 | S. cerevisiae deletion strains, locus YML124C, strain tub3, hits give low values 0.302 | S. cerevisiae deletion strains, locus YMR078C, strain ctf18, hits give low values 0.352 | S. cerevisiae deletion strains, locus YMR223W, strain ubp8, hits give low values 0.22 | [19] 0.619 | S. cerevisiae deletion strains, locus YNL067W, strain RPL9B, hits give low values 0.353 | [20] 0.29 | [21] 0.504 | S. cerevisiae deletion strains, locus YNL233W, strain BNI4, hits give low values 0.419 | S. cerevisiae deletion strains, locus YNL250W, strain rad50, hits give low values 0.246 | S. cerevisiae deletion strains, locus YNL271C, strain bni1, hits give low values 0.188 | S. cerevisiae deletion strains, locus YNL298W, strain CLA4, hits give low values 0.319 | S. cerevisiae deletion strains, locus YNL307C, strain MCK1, hits give low values 0.0999 | [23] 0.457 | S. cerevisiae deletion strains, locus YNR052C, strain pop2, hits give low values 0.11 | [25] 0.495 | S. cerevisiae deletion strains, locus YOL147C, strain pex11, hits give low values 0.27 | S. cerevisiae deletion strains, locus YOR061W, strain CKA2, hits give low values 0.483 | S. cerevisiae deletion strains, locus YOR069W, strain VPS5, hits give low values 0.447 | S. cerevisiae deletion strains, locus YOR136W, strain idh2, hits give low values 0.272 | S. cerevisiae deletion strains, locus YOR144C, strain elg1, hits give low values 0.352 | S. cerevisiae deletion strains, locus YOR184W, strain ser1, hits give low values 0.152 | S. cerevisiae deletion strains, locus YOR316C, strain cot1, hits give low values 0.359 | [26] 0.448 | [27] 0.571 | S. cerevisiae deletion strains, locus YPR119W, strain clb2, hits give low values 0.335 | S. cerevisiae deletion strains, locus YPR141C, strain kar3, hits give low values 0.272 | S. cerevisiae deletion strains, locus YPR163C, strain tif3, hits give low values 0.307 | S. cerevisiae deletion strains, locus YPR167C, strain met16, hits give low values 0.392 | S. cerevisiae deletion strains, strain wtn01, hits give low values 0.212 | [29] 0.351
inactive: S. cerevisiae deletion strains, locus YMR307W, strain GAS1, hits give low values 0.671 | S. cerevisiae deletion strains, locus YOL012C, strain htz1 0.224
